From PubChem BioAssay
VCAM1 TNFa inh = reduces TNF alpha induced VCAM1 expression in HUVEC. HUVEC TNFa-induced VCAM-1 immunofluorescence, high-content imaging. inhibition, % at 2 µM. hit rate 0.48% among 95,000;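 active means inhibition above the batch mean plus 3 SD, with images confirmed as a hit by eye, cut at about 37% in these data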;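 further: 0% = TNF-stimulated DMSO wells and 100% = unstimulated control wells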
HUVEC tox TNFa = HUVEC cytotoxicity counter-screen, TNF alpha stimulated; hit rate 0.17% among 93,000; HUVEC TNFalpha-stimulated, Hoechst cell count, imaging; cell count reduction, % at 2 µM;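 active means cell count reduction exceeding the screen mean by over 5 SD, scaled to untreated wells per plate, cut at about 78% in these data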;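 further: cells counted after 24 h of TNF alpha exposure following the 1 h pretreatment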
E-sel TNF inh = blocks E-selectin expression induced by TNF alpha; HUVEC TNFa-induced E-selectin immunofluorescence, high content; inhibition, % at 2 µM; hit rate 0.71% among 120,000; AID 1246;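 active means inhibition above the batch mean plus 3 SD, and confirmed as a hit on visual image review, cut at about 43% in these data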;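 further: 0% = TNF-stimulated DMSO wells and 100% = unstimulated control wells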
F-actin modifier = alters cytoskeleton assembly in HUVEC cells | HUVEC TNFa F-actin phalloidin imaging, high content | hit rate 0.18% among 91,000 | inhibition, % at 2 µM | AID 836;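 active means inhibition above the batch mean plus 3 SD and confirmed as a hit by visual image inspection, cut at about 30% in these data, passing the limit was not always enough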
Active calls of the source: *; ? = inconclusive; / = no result shown. Shown are actives, neighbours in structure and some others; about 1.1% of the full set was active somewhere.

SMILES	VCAM1 TNFa inh	HUVEC tox TNFa	E-sel TNF inh	F-actin modifier
Cc1c(F)cccc1NS(=O)(=O)c1ccc2c(c1)NC(=O)CO2	/	/	-8	/
Cc1ccc(-n2c(C)cc(C3=NNC(=NC4CC4)SC3)c2C)cc1C	/	/	12	/
COc1ccc(-c2cc3ccccc3oc2=O)cc1NC(=O)c1ccc([N+](=O)[O-])o1	74*	/	43	0
Nc1nnc(SCC(=O)NCc2ccc3c(c2)OCO3)s1	93*	-25	-6	-3
COc1ccc2c(c1)C(C)=CC(C)(C)N2S(=O)(=O)c1ccc(C)cc1	/	/	7	/
COc1ccc(CN2C(=O)[C@@H]3C(c4ccc(F)cc4)=NO[C@@H]3C2=O)cc1	92*	/	-6	36
Cc1ccnc(N2C(=O)C3C4CC(C(Br)C4Br)C3C2=O)c1 (centres undefined)	-2	1	54*	16
O=[N+]([O-])c1ccccc1Sc1nccn1Cc1ccccc1	/	/	-2	/
COc1ccc(-n2c(COc3ccccc3)nnc2SCC(N)=O)cc1	10	16	81*	5
O=C(CCn1nnc2ccccc21)Nc1nnc(Cc2ccc(F)cc2)s1	/	/	47*	/
CC1CC(=O)NN=C1c1ccc(N(C)C)c([N+](=O)[O-])c1 (centres undefined)	35	19	-19	-36
COc1ccc(N(CC(=O)Nc2ccc3c(c2)OCCO3)S(C)(=O)=O)c(OC)c1	/	/	0	/
CC1CCN(C(=O)/C(=C/c2ccccc2Cl)c2ccccc2)CC1	-13	-7	-32	-7
CCCCNC(=O)NCc1cnn(C)c1C	/	/	-3	/
CCc1c(C)nc2ncnn2c1N1CCC(C(=O)N2CCN(c3ccc(F)cc3)CC2)CC1	-19	-60	55*	10
COc1ccc(CNC(=O)C/C(C)=N/NC(=O)c2cnccn2)cc1	/	/	-42	/
CCCCc1c(O)c2ccccc2[nH]c1=O	20	-33	-4	21
O=C(c1cccs1)N1CCN=C1SCc1ccccc1	6	-2	44*	-16
COc1ccc(S(=O)(=O)Cc2ccc(C(=O)NC3CCCC3)o2)cc1	4	-12	/	-1
N#Cc1c(SCc2nc3ccccc3[nH]2)nc2c(c1C(F)(F)F)CCC2	23	2	6	-6
CN1CCCCc2c1[nH]c1ccccc1c2=O	86*	-47	14	19
O=C(NCc1ccco1)C1CC(c2cccc([N+](=O)[O-])c2)=NO1 (centres undefined)	-6	2	100*	26
CCCc1cc(=O)[nH]c(SCC(=O)Nc2nonc2N)n1	86*	-34	-11	23
O=C1N=C(N2CCOCC2)S/C1=C/c1cccs1	12	-3	39	2
CC(C)N(Cc1nc(-c2ccccc2)no1)C(=O)c1ccc2c(c1)OCO2	16	8	3	-36
SMILES	VCAM1 TNFa inh	HUVEC tox TNFa	E-sel TNF inh	F-actin modifier
CN(C)S(=O)(=O)c1ccc(NS(=O)(=O)/C=C/c2ccccc2)cc1	14	-46	99*	-2
CCOc1ccc(-c2c(=O)n(OCc3ccc([N+](=O)[O-])cc3)c3ccccc3[n+]2[O-])cc1	/	/	-1	/
N#CC1=C(N)Oc2cc(O)ccc2C1c1cccs1 (centres undefined)	13	-3	-4	-7
CC(C)NC(=O)NC(=O)COc1ccc(Br)cc1Br	/	/	16	/
CN(C(=S)Nc1ccc(Oc2ccccc2)cc1)c1ccc(O)cc1	/	/	87*	/
COc1ccc(NC(=O)CN2C(=O)N(C)Cc3ccccc32)c(C)c1	/	/	34	/
O=C(NCCCN1CCOCC1)c1sc2ccccc2c1Cl	/	/	-12	/
COCCCNC(=S)N(Cc1cccnc1)Cc1ccc(OC)c(OC)c1	/	/	16	/
O=S(=O)(Cc1ccccc1)c1cnc2ccccc2n1	-5	-4	-1	-6
CCN(CC)S(=O)(=O)c1ccc(-c2nnc(SCC(=O)Nc3ccc(OC)cc3)o2)cc1	40	9	64*	12
COc1cc(C(=O)NC(CCSC)C(=O)OCC(=O)C(C)(C)C)cc(OC)c1OC (centres undefined)	/	/	-19	/
O=C(c1ccc(COCC(F)(F)F)o1)N1CCCCCC1	-14	-22	74*	5
O=C1c2cccc(OCC(=O)N3CCCc4ccccc43)c2CCN1Cc1ccc(Br)cc1	/	/	81*	/
COC(=O)c1ccccc1NC(=O)C1CCCO1 (centres undefined)	/	/	-6	/
Cc1ccc(S(=O)(=O)c2cc(C#N)c(=O)[nH]c2N)cc1	-4	-23	9	62*
COCCOC(=O)c1[nH]c2c(c1C)C(=O)CC(c1ccccc1)C2 (centres undefined)	56*	60	14	22
Cc1ccc(-c2onc3ccc(C4OCCO4)cc23)cc1	/	/	-14	/
COc1ccc(CNC(=O)C2CCCN(S(=O)(=O)c3c(C)n[nH]c3C)C2)cc1 (centres undefined)	10	-18	18	/
Cc1cc(N2CC(C(=O)O)CC2=O)ccc1Br (centres undefined)	62	92*	-12	-8
FC(F)(F)C1=CC(c2ccc(Br)cc2)=NCCN1	20	6	-2	-2
CC(C)Cc1nnc(NS(C)(=O)=O)s1	-3	2	52*	16
CC(C)(C)NC(=O)NC(=O)CSc1ncn[nH]1	/	/	100*	/
O=C(NCc1cccnc1)C1CCN(S(=O)(=O)c2cccs2)CC1	3	0	69*	24
S=c1[nH]nc(-c2ccco2)n1/N=C/c1ccc(Cl)cc1	/	/	22	/
O=C(CCc1ccccc1)NCCC1=CCCCC1	/	/	75*	/
SMILES	VCAM1 TNFa inh	HUVEC tox TNFa	E-sel TNF inh	F-actin modifier
O=c1[nH]c2cc(NCCO)c([N+](=O)[O-])cc2[nH]1	/	/	73*	/
CN(CC(=O)NCc1ccncc1)S(=O)(=O)c1ccc(F)cc1	?	100*	16	?
CCOC(=O)c1[nH]c(C)c(C(=O)N2CCc3ccccc32)c1C	54*	58	16	-15
CCOC(=O)C1=C(c2ccccc2)NC(=O)NC1c1ccc(O)c(OCC)c1 (centres undefined)	/	/	-3	/
Cc1ccc(Cl)c(NC(=O)COC(=O)c2ccccc2C(=O)c2ccc(Cl)c([N+](=O)[O-])c2)c1Cl	/	/	98*	/
CCC1Sc2ccccc2N(CC(=O)NCCC2=CCCCC2)C1=O (centres undefined)	6	-23	-16	4
CC(=O)N(Cc1ccco1)c1nc(C(=O)Nc2ccc(Cl)cc2)c(C)s1	/	/	-7	/
CCOC(=O)c1c(C)sc2c1N(C(C)=O)c1cc(Cl)ccc1S2	17	-6	-3	-7
Cc1noc(C)c1C(=O)NCCC1=CCCCC1	-3	-32	64*	-8
CCOc1ccc(C2=Nn3c(nnc3-c3ccccc3OC)SC2)cc1	99*	70	29	-12
